In assay [1] the target is human RAR-related Orphan Receptor gamma (RORg), RORC (gene 6097) (UniProt P51449). Kind of assay: ATG_RORg_TRANS: Attagene TRANS-FACTORIAL HepG2 Assay for human RAR-related Orphan Receptor gamma (RORg) (AID 2283011; active = hit-call score of the fitted dose curve at least 0.9, where 1 is the maximum). In short, it runs like this: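 Chimeric RORg-Gal4 transactivation in transfected HepG2; 24 h exposure; RT-PCR/capillary electrophoresis readout of reporter mRNA, DMSO baseline.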

Assay [2] deals with Retinoic acid receptor RXR-alpha (Homo sapiens) (UniProt P19793). The experiment in a line: ATG_RXRa_TRANS: Attagene TRANS-FACTORIAL HepG2 Assay for human Retinoid X Receptor alpha (RXRa) (AID 2283012; active = hit-call score of the fitted dose curve at least 0.9, where 1 is the maximum). In short, it runs like this: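 Cells (HepG2) carried transiently transfected GAL4-responsive reporter units. Following a 24 h chemical incubation, reporter mRNA induction was read via RT-PCR fragment analysis; DMSO served as negative control and baseline.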

Assay [3] concerns the target human Retinoid X Receptor beta (RXRb), RXRB (gene 6257) (UniProt P28702). The experiment in a line: ATG_RXRb_TRANS: Attagene TRANS-FACTORIAL HepG2 Assay for human Retinoid X Receptor beta (RXRb) (AID 2283013; active = hit-call score of the fitted dose curve at least 0.9, where 1 is the maximum). In short, it runs like this: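 Multiplexed TRANS reporter assay in HepG2; 24 h dosing; reporter mRNA by RT-PCR/CE fluorescence; gain-of-signal relative to DMSO.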

Read-out in assay [4]: E-selectin (Homo sapiens) (UniProt P16581)
The experiment in a line: BSK_3C_Eselectin: BioMAP Diversity Plus: 3C Assay for Eselectin Biomarker Activity (AID 2283015).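 For outcome: cell surface E-selectin protein quantified by ELISA 24 h after dosing.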 Conditions: primary human endothelial cells (HUVEC); actives raise or lower the signal. The gist of the method:
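Endpoint derived by bidirectional fitting against DMSO vehicle; signal is ELISA-detected E-selectin from primary HUVEC at 24 h post-dosing, with parallel SRB staining (0.1% SRB, 560 nm) flagging cytotoxicity.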

Read-out in assay [5]: Interleukin-1 alpha (IL1a), IL1A (gene 3552)
Kind of assay: BSK_BE3C_IL1a: BioMAP Diversity Plus: BE3C Assay for Interleukin-1 alpha (IL1a) Biomarker Activity (AID 2283016). Conditions: primary human bronchial epithelial cells; actives raise or lower the signal. The gist of the method:
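Cultures of primary human bronchial epithelial cells receive test chemical. After 24 h, IL-1a is quantified by ELISA, while parallel wells are fixed in TCA and SRB-stained for total protein. Changes in either direction are fitted relative to DMSO.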

Read-out in assay [6]: Monocyte Chemoattractant Protein-1 (MCP1), CCL2 (gene 6347)
The experiment in a line: BSK_3C_MCP1: BioMAP Diversity Plus: 3C Assay for Monocyte Chemoattractant Protein-1 (MCP1) Biomarker Activity (AID 2283017). Conditions: primary human endothelial cells (HUVEC); actives raise or lower the signal. The gist of the method: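 Using human vascular primary endothelium, researchers measured MCP-1 by ELISA 24 h after treatment, with DMSO serving as negative control for bidirectional fitting.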

Read-out in assay [7]: Human Leukocyte Antigen - DR isotype (HLADR), HLA-DRA (gene 3122)
Kind of assay: BSK_3C_HLADR: BioMAP Diversity Plus: 3C Assay for Human Leukocyte Antigen - DR isotype (HLADR) Biomarker Activity (AID 2283019).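 For outcome: ELISA of cell-surface HLA-DR on HUVEC 24 h after dosing.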 Conditions: primary human endothelial cells (HUVEC); actives raise or lower the signal. In short, it runs like this:
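Compound added to primary HUVEC cultures, 24 h incubation, then HLA-DR determined by ELISA; endpoint derived by bidirectional fitting relative to DMSO negative control.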

Read-out in assay [8]: Monokine induced gamma interferon (MIG), CXCL9 (gene 4283)
Kind of assay: BSK_3C_MIG: BioMAP Diversity Plus: 3C Assay for Monokine induced gamma interferon (MIG) Biomarker Activity (AID 2283021).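 For AC50: MIG protein level measured by immunoassay in the treated endothelial cultures.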 Conditions: primary human endothelial cells (HUVEC); actives raise or lower the signal. The gist of the method: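 After 24 h of treatment, human umbilical vein endothelial cultures (3C system) had their MIG biomarker level determined by ELISA, with DMSO serving as negative control.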

Read-out in assay [9]: Monocyte Chemoattractant Protein-1 (MCP1), CCL2 (gene 6347)
Kind of assay: BSK_4H_MCP1: BioMAP Diversity Plus: 4H Assay for Monocyte Chemoattractant Protein-1 (MCP1) Biomarker Activity (AID 2283018). Conditions: primary human endothelial cells (HUVEC); actives raise or lower the signal. In short, it runs like this: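 Readout: MCP-1 ELISA on compound-treated HUVEC, sampled 24 h post-dosing. Baseline and negative control DMSO; bidirectional fit. Overt toxicity checked alongside by sulforhodamine B protein staining at time of biomarker measurement.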

Read-out in assay [10]: Interleukin-8 (IL8), CXCL8 (gene 3576)
The experiment in a line: BSK_3C_IL8: BioMAP Diversity Plus: 3C Assay for Interleukin-8 (IL8) Biomarker Activity (AID 2283020). Conditions: primary human endothelial cells (HUVEC); actives raise or lower the signal. The gist of the method: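 Human vascular endothelial cells (umbilical vein) in the 3C system; IL-8 level detected by ELISA at 24 h post-dose, with DMSO as baseline.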

Our source for the outcome and AC50 values is PubChem BioAssay (EPA / NIEHS).

Values joined by “and” are separate entries in the source; they are usually repeats but may differ in a detail not shown here. Equal values may be shown once. Records with an inconclusive call do not appear. A structure can be active in one record and inactive in another. Active and inactive are the calls of the source. Rule for the calls, unless noted: active = hit-call score of the fitted dose curve at least 0.9, where 1 is the maximum; inactive = score below 0.9.

E-selectin (Homo sapiens), sequence (P16581 whole entry, looked up): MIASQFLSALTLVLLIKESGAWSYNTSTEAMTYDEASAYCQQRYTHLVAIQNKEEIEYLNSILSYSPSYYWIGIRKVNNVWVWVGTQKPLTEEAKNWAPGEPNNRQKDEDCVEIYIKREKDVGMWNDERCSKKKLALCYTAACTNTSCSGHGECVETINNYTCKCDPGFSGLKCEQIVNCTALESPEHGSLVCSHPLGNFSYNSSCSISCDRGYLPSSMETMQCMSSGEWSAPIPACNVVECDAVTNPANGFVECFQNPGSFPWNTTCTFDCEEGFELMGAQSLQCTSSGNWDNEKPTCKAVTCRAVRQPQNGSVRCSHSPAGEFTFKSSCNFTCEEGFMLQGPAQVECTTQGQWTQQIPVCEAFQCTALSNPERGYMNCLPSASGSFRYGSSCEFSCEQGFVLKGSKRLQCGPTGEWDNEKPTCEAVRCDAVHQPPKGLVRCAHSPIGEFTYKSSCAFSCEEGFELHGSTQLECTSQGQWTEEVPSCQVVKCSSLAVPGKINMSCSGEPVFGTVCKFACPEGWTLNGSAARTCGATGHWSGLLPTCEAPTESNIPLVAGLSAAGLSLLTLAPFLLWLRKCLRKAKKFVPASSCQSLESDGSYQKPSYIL
human Retinoid X Receptor beta (RXRb), RXRB (gene 6257), sequence (P28702 whole entry, looked up): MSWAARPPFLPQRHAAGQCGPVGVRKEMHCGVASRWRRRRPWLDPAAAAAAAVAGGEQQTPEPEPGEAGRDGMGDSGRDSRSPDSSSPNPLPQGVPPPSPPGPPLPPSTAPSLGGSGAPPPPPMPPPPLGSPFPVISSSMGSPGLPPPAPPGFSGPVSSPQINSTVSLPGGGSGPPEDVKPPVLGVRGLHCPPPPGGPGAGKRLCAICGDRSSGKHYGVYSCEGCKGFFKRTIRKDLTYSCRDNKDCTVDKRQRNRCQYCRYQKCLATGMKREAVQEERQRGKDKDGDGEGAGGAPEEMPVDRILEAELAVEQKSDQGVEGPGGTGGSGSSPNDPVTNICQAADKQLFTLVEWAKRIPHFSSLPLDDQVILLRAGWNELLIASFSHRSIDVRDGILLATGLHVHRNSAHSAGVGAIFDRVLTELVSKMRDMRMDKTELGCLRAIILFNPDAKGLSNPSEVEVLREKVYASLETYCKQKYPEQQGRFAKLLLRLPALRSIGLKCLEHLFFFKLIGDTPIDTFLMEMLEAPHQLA
Retinoic acid receptor RXR-alpha (Homo sapiens), sequence (P19793 whole entry, looked up, the tested form may be a part): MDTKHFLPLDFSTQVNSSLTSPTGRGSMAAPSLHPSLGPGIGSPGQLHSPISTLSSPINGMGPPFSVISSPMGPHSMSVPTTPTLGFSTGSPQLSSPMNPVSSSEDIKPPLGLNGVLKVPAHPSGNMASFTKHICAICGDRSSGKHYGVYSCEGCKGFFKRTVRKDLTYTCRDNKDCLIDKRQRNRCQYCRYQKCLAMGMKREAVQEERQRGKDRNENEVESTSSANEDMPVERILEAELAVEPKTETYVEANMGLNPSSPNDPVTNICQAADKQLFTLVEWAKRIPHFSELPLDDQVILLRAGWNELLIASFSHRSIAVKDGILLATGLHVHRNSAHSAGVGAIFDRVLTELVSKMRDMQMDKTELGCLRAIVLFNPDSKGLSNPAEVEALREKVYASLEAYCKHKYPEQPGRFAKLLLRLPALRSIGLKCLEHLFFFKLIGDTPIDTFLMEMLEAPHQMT
human RAR-related Orphan Receptor gamma (RORg), RORC (gene 6097), sequence (P51449 whole entry, looked up, the tested form may be a part): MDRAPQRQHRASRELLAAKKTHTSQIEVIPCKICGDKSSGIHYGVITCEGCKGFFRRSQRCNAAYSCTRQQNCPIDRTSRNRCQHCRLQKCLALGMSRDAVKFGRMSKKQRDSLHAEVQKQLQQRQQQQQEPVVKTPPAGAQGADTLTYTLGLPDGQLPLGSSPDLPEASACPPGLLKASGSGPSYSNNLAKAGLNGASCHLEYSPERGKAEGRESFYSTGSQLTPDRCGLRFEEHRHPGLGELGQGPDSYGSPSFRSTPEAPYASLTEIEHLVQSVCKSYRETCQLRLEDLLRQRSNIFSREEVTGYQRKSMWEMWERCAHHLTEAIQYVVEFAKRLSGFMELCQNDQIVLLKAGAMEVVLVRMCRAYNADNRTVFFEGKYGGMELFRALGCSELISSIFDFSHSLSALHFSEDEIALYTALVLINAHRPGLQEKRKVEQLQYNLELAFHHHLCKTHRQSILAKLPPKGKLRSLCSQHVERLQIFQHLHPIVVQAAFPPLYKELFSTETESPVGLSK

Regarding `CC1(C)C(C=C(Cl)Cl)C1C(=O)OC(C#N)c1ccc(F)c(Oc2ccccc2)c1` (stereo not given), the call in assay [1], in assay [2], in assay [3], in assay [4], in [5] and in [6] was inactive. The result in [7] and in assay [8] was inactive.

As for `[2H]C1([2H])[n+]2ccccc2-c2cccc[n+]2C1([2H])[2H]`, the molecule was called inactive in [1], in assay [4], in assay [5], in [6], in assay [9] and in [7]. Moreover, the outcome in [10] and in assay [8] was inactive.

As to `CNC(=O)CSP(=S)(OC)OC`, the molecule was called inactive in assay [1], in [4], in [5], in [6], in [7] and in assay [8].

Take `N#CN`: the outcome in assay [1], in assay [4], in assay [5], in assay [6], in [7] and in [8] was inactive.

In the case of `O=S(=O)(O)C(F)(F)C(F)(F)C(F)(F)C(F)(F)C(F)(F)C(F)(F)C(F)(F)C(F)(F)F`, the outcome in assay [1], in assay [2], in assay [4], in assay [5], in [6] and in assay [7] was inactive. Also, the result in assay [8] was inactive. Besides, the AC50 (as a rule, the midpoint of the concentration-response curve, whichever way the signal moves) is 12 µM (active) and 17.6 µM (active) in assay [4]; 34.1 µM (active) [middle of 4 runs] in [5].

For `Cc1[nH]c(=O)n(C(C)(C)C)c(=O)c1Cl`, the molecule was classed as inactive in assay [1], in assay [4], in assay [5], in assay [6] and in [8]. The AC50 in [7] is 13.2 µM (active).

On to `O=C(O)CCCOc1ccc(Cl)cc1Cl`, for which the result in [1], in assay [2], in [4], in assay [5], in assay [6] and in [7] was inactive. In addition, in assay [8], the outcome was inactive.

Take `CN1CSC(=S)N(C)C1`: the outcome in assay [1], in assay [2], in assay [5] and in assay [8] was inactive. Also, the AC50 is 18.1 µM (active) in [4], 31.2 µM (active) in assay [6] and 19 µM (active) in assay [7].

Take `CCc1ccc(C(=O)NN(C(=O)c2cc(C)cc(C)c2)C(C)(C)C)cc1`: the call in assay [1], in assay [2], in assay [4], in assay [5], in assay [7] and in assay [10] was inactive. Also, the outcome in assay [8] was inactive. Further, the AC50 in assay [6] is 4.84 µM (active).

With `N#Cc1c(Cl)c(Cl)c(Cl)c(C#N)c1Cl`, the molecule was called inactive in assay [1], in [2] and in assay [3]. In addition, the AC50 in assay [4] was 1.46 µM (active); in assay [5], 2.48 µM (active); in assay [6], 1.98 µM (active); in assay [9] it was 1.48 µM (active); in assay [7] it was 0.166 µM (active); in assay [10], 1.67 µM (active). For the same molecule, the AC50 in [8] was 2.06 µM (active).

On to `CC(C)(C)C(O)C(Oc1ccc(Cl)cc1)n1cncn1` (stereo not given), for which the molecule was classed as inactive in assay [1], in assay [2], in [4], in [5], in [6] and in [9]. Also, the outcome in assay [7], in [10] and in [8] was inactive. Further, the AC50 in assay [4] is 3.36 µM (active); in assay [7], 5.49 µM (active).

In the case of `CCN(CC)C(=O)SCc1ccc(Cl)cc1`, the result in assay [1], in [2], in assay [3], in [4], in [5] and in [7] was inactive. Moreover, the result in assay [8] was inactive. In addition, in assay [6], the AC50 was 3.72 µM (active).

Turning to `OCCOc1ccccc1`, the result in assay [1], in assay [2], in assay [4], in assay [5], in assay [6] and in assay [9] was inactive. Moreover, the outcome in assay [7] and in assay [8] was inactive.

With `CCCN(CCOc1c(Cl)cc(Cl)cc1Cl)C(=O)n1ccnc1`, the call in assay [1], in [2], in assay [4], in [6], in [10] and in [8] was inactive. Besides, the AC50 in assay [5] was 22.1 µM (active); in [7], 37 µM (active).

Take `O=C(O)C(F)(F)C(F)(F)C(F)(F)C(F)(F)C(F)(F)C(F)(F)C(F)(F)F`: the outcome in assay [1], in assay [2], in assay [4], in [5], in assay [6] and in [7] was inactive. Moreover, the result in assay [8] was inactive.

Take `CCC(C)(NC(=O)c1cc(Cl)c(C)c(Cl)c1)C(=O)CCl` (stereo not given): the molecule was called inactive in assay [1] and in [2]. For the same molecule, the AC50 in assay [4] is 8.28 µM (active); in assay [5] it was 33.8 µM (active); in [6] it was 21.1 µM (active); in [7] it was 3.57 µM (active); in assay [8] it was 14.1 µM (active).

Consider `CNC(=O)Oc1ccccc1OC(C)C`, for which the result in [1], in assay [4], in assay [6], in assay [7] and in assay [8] was inactive. Also, in assay [5], the AC50 was 5.51 µM (active).

On to `CCOC1Oc2ccc(OS(C)(=O)=O)cc2C1(C)C` (stereo not given), for which the molecule was classed as inactive in [1], in assay [2], in assay [4], in assay [5] and in [8]. In addition, the AC50 was 24.8 µM (active) in assay [6] and 23 µM (active) in assay [7].

Take `Oc1cc(Cl)ccc1Oc1ccc(Cl)cc1Cl`: the molecule was classed as inactive in assay [1] and in assay [2]. Moreover, the AC50 in assay [2] is 18 µM (active); in assay [4], 14.4 µM (active) and 13.7 µM (active) and 24.9 µM (active); in [5], 32.1 µM (active) and 36.1 µM (active) and 31.2 µM (active); in assay [6], 32.9 µM (active) [middle of 4 runs]; in assay [7], 13.9 µM (active) [middle of 4 runs]; in assay [8], 32.6 µM (active) [middle of 4 runs].

As for `O=C(Nc1ccccc1)Nc1cnns1`, the call in [1], in assay [2], in assay [3], in assay [4], in assay [5] and in [6] was inactive. The outcome in assay [8] was inactive. Also, in assay [7], the half-maximal activity concentration (AC50) is 36.1 µM (active).

Take `Oc1ccc(Cl)cc1Cc1ccccc1`: the AC50 in assay [2] is 13.6 µM (active) [middle of 5 runs]; in [4] it was 34.7 µM (active) [middle of 6 runs]; in assay [5] it was 33.8 µM (active) [middle of 7 runs]; in [6], 34.8 µM (active) [middle of 7 runs]; in assay [7], 31.3 µM (active) [middle of 7 runs]; in assay [8], 36.8 µM (active) [middle of 7 runs]. For the same molecule, the molecule was classed as inactive in [2] and in assay [3].

Turning to `CCC(C)(C)C(=O)OC1=C(c2ccc(Cl)cc2Cl)C(=O)OC12CCCCC2`, the result in assay [1] and in assay [2] was inactive. The AC50 in [4] is 19.9 µM (active); in [5], 31 µM (active); in assay [6] it was 29.4 µM (active); in assay [7], 11 µM (active); in assay [8], 35.2 µM (active).

Consider `O=[N+]([O-])c1c(Cl)c(Cl)c(Cl)c(Cl)c1Cl`, for which the outcome in [1], in [2], in [4], in assay [5], in [6] and in assay [9] was inactive. In addition, the result in assay [8] was inactive. Also, the AC50 in assay [7] was 36.9 µM (active).

As for `CC(C)OC(=O)Nc1cccc(Cl)c1`, the result in assay [1], in assay [2], in assay [4], in [5], in assay [6] and in assay [9] was inactive. Also, the result in [7], in assay [10] and in [8] was inactive.
